From PubChem BioAssay
D2 antag = D2 dopamine receptor (human) antagonism. P14416. 340,000 compounds, 2% hits. HEK293 TREx D2 cells, calcium flux, dopamine EC80. inhibition, % at 10 µM; in the data active = inhibition above about 30%; inactive = below that, where a call was filed; also: 0% is about no effect
Target sequence (P14416 whole entry, looked up): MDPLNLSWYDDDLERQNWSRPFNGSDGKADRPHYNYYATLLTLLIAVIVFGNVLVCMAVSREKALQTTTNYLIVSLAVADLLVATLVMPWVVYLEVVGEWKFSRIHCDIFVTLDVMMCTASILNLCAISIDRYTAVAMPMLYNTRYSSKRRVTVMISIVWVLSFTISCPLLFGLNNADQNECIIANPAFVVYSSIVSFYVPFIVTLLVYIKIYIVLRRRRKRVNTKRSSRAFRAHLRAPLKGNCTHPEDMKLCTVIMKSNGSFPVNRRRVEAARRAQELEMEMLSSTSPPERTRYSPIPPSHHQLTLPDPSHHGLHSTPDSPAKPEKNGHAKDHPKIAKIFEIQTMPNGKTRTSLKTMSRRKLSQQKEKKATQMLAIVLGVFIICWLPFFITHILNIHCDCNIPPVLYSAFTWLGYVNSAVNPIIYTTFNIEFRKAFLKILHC
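Measurement of antagonist activity uses fluorescent calcium dye in inducible HEK293 T-REx D2 cells: 10 s baseline, compound addition with 180 s read, EC80 dopamine addition with a further 180 s read.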
D2 ag-1 = human D2 receptor agonism in beta-arrestin assay; DiscoveRx PathHunter D2 beta-arrestin, luminescence, 90 min; 100% = 57 uM dopamine signal; activation, % (concentration not given with the values); 360,000 compounds, 0.084% hits; AID 624465; in the data active = activation above about 40%
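Agonist mode: compounds alone added to overnight-plated D2 PathHunter cells for 90 min at 37 C, with 57 uM final dopamine (EC100) defining full response. Beta-arrestin recruitment detected by chemiluminescent reagent, read after 1 h at ambient temperature.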
D2 PAM-1 = positively modulates the human D2 dopamine receptor allosterically; P14416; HEK293 T-REx D2, calcium flux, EC20 dopamine potentiation; potentiation, % at 10 µM; 340,000 compounds, 0.34% hits; AID 485347;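 active = potentiation over 3 SD above the plate norm, cut at about 30% in these data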; also: 0% is about no effect
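Tetracycline-induced Hek293 Trex D2 cells, force-coupled to calcium, loaded with no-wash calcium dye. Compound added with 180 s kinetic read for agonism, then EC20 dopamine and a further 180 s read for potentiation.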
D2 ag-2 = activates the human D2 dopamine receptor; activation, % at 2 µM; 340,000 compounds, 0.53% hits; HEK293 T-REx D2 cells, calcium flux agonist mode; P14416;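 active = activation over 3 SD above normal in the single-dose calcium agonist read, cut at about 30% in these data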; also: 0% is about no effect
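In this primary screen, compounds producing a positive calcium signal within 180 s of addition to tetracycline-induced, force-coupled HEK293 Trex D2 cells are flagged; cells are dye-loaded with a no-wash calcium kit beforehand.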
D2 PAM-2 = human D2 receptor positive allosteric modulation. P14416. DiscoveRx D2 beta-arrestin cells, luminescence, 90 min; 100% = 57 uM dopamine signal. potentiation, % (test concentration not listed). 360,000 compounds, 0.23% hits; in the data active = potentiation above about 50%
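D2 cells co-treated with compound plus 50 nM dopamine (EC20) for 90 min at 37 deg C to detect potentiation. Beta-arrestin recruitment was read as enzyme-fragment luminescence after 1 h at ambient temperature. Full response was set by 57 uM dopamine.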
Starred values were filed as active, the others as inactive; u = inconclusive; x = no result given. Sampled rows, rich in hits. Any-hit rate of the full collection: about 2.4%.

SMILES	D2 antag	D2 ag-1	D2 PAM-1	D2 ag-2	D2 PAM-2
N/C(=N\OC(=O)c1cccc(Cl)c1)c1ccncc1	-1	u	4	0	16
O=C(CSc1nc(C2CCCCC2)nc2ccccc12)NCc1ccco1	67*	-3	-10	-1	-2
Cc1oc(-c2ccc(C(=O)NCc3ccc(Cl)cc3)cc2)nc1CS(=O)(=O)c1ccccc1	x	x	-3	1	x
CC1CCN(S(=O)(=O)c2ccc3c(c2)CCN3)CC1	x	x	-10	0	x
CCCc1nnc(NC(=O)CCS(=O)(=O)c2ccccc2)s1	-16	0	32*	0	-4
CCn1cc(C(=O)O)c(=O)c2cc(F)c(N3CCN(C(=S)NC(=O)c4ccccc4Br)CC3)cc21	6	-2	31*	-2	-10
COc1ccc(/C=C2\COc3ccccc3C2=O)cc1OC	-2	1	18	0	5
COc1ccc(C(=O)C2CCCN(Cc3cccn3-c3ccccn3)C2)cc1F (stereo not drawn)	x	-3	20	x	-3
CNC(=O)c1ccc(NC(=O)C2CCN(S(=O)(=O)c3cccc(C(F)(F)F)c3)CC2)cc1	30*	1	-2	1	14
CC1CCN(CCCCOc2ccc(Br)cc2)CC1	20	-5	-19	1	-27
Cc1cc(C=O)c(C)n1-c1ccc(Cl)c(C(=O)O)c1	37*	3	-13	-1	9
O=C1N/C(=N\S(=O)(=O)Cc2ccccc2)S/C1=C/c1cc([N+](=O)[O-])ccc1O	31*	-9	2	59*	-14
OC(CNCC1COc2ccccc2O1)COc1ccc(Cl)cc1 (stereo not drawn)	104*	-2	-19	33*	-4
CCOc1ccc(Cc2onc3c2C(=O)CCC3)cc1OCC	4	-3	-7	4	-3
CCSc1c(-c2ccccc2)nc2c(C)cccc2c1C(=O)O	-1	0	-17	34*	-12
COc1ccc(NC(=O)C2Cc3c(-c4ccc5c(c4)OCO5)ccnc3O2)cc1 (stereo not drawn)	x	1	x	x	-10
CC(=O)c1cccc(NC(=O)C2(C)Cc3c(-c4ccccc4)ccnc3O2)c1 (stereo not drawn)	x	4	x	x	1
COCCNc1nc(Nc2ccc(Cl)cc2F)c2sccc2n1	x	2	x	x	-7
Cc1noc(/C=C/N(C)C)c1S(=O)(=O)N1CCC(C(=O)NC(C)(C)C)CC1	31*	0	-4	-1	0
CCN1C(=O)CSc2ccc(C(=O)NCCCN3CCOCC3)cc21	-1	-2	-7	35*	-10
COc1ccc(CC(=O)OCC(=O)NC2CCCC(C)C2C)cc1OC (stereo not drawn)	x	3	x	x	1
Cc1ccc(-c2nc(CN3CCCCC3CCN3CCCC3=O)c(C)o2)o1 (stereo not drawn)	x	-20	x	x	-16
Cc1cc(C)c2c(CC(=O)Nc3ccc(S(=O)(=O)Nc4ncccn4)cc3)coc2c1	x	x	8	-1	x
Cc1nn2c3c(cnc2c1-c1ccc(F)cc1)C(=O)CC(c1ccccc1)C3 (stereo not drawn)	x	x	-4	0	x
CC(=O)N1CCc2cc(C(=O)CN3CCC(C)CC3)ccc21	7	2	-4	1	-4
SMILES	D2 antag	D2 ag-1	D2 PAM-1	D2 ag-2	D2 PAM-2
c1ccc2c(CC3=NCCN3)cccc2c1	-5	-4	22	14	-20
CC(=O)Nc1ccc(CN2CCN(c3cccc(C(F)(F)F)c3)CC2)cc1	43*	-4	-19	2	-10
c1ccc2sc(-c3ccc4c(c3)OCO4)nc2c1	11	0	31*	0	-12
COc1cc(Cl)c(NC(=O)CN2C(=O)c3cccnc3Sc3ccccc32)c(OC)c1	x	x	-3	0	x
CCOC(=O)N1CCN(S(=O)(=O)CCNC(=O)c2ccc(OC)cc2)CC1	34*	-5	-8	0	2
COc1ccc(Oc2nc3c(c(=O)n(Cc4ccccc4Cl)c(=O)n3C)n2C)cc1	x	x	-14	0	x
Nc1cccc2c1C(=O)N(CCOc1ccccc1F)C2=O	-9	-2	-1	2	-5
Cn1c(=NC(=O)c2ccc(S(=O)(=O)N3CCCc4ccccc43)cc2)sc2cc(S(C)(=O)=O)ccc21	-6	-1	-2	0	7
O=C(/C=C/c1cccc([N+](=O)[O-])c1)OC1CCCCC1=O (stereo not drawn)	31*	-5	1	2	-4
CCc1cc2cc3c(cc2nc1SCC(=O)Nc1cc(C)on1)OCO3	32*	-1	-2	0	-8
COc1ccc(-n2nnc(-c3nsc(NC(=O)c4cccs4)n3)c2C)cc1OC	x	x	3	0	x
CC(C)(C)n1c(O)c2n(c1=O)Cc1ccccc1N=C2c1ccccc1	x	-4	x	x	-3
CC1CCCN(Cc2ccc(OCc3ccccc3)cc2)C1 (stereo not drawn)	46*	0	-14	-1	-35
Cc1ccccc1CS(=O)(=O)CCC(=O)NCCCN1CCN(c2ccccc2F)CC1	55*	5	-25	43*	-28
CC1(C(=O)NS(=O)(=O)c2ccc(C#N)cc2)CCN1C(=O)c1cccc2ccccc12 (stereo not drawn)	x	2	x	x	-2
CCOc1ccc(NC(=O)CSc2nc(=O)[nH]c3c2CCC3)cc1	x	x	5	0	x
N/C(Cc1ccc(Cl)cc1)=N\OC(=O)Cc1ccc([N+](=O)[O-])cc1	-5	u	2	-1	86*
O=C(O)c1nn(CCOc2ccc(Br)cc2)c(=O)c2ccccc12	19	-1	7	1	-1
Cc1ccc(NC(=O)CCn2c(=O)[nH]c3ccsc3c2=O)cc1	11	-3	17	0	3
COc1ccccc1N1CCN(Cc2nc(N)nc(Nc3ccccc3)n2)CC1	34*	0	-24	8	-14
CCCC(=O)Nc1ccc2oc(-c3cncc(Br)c3)nc2c1	39*	-1	8	0	-3
O=C(O)CCCC(=O)Nc1cccc([N+](=O)[O-])c1	-14	-1	38*	-1	-7
Cc1ccc(-c2cnc(-c3ccncc3)o2)cc1	32*	2	6	0	-5
O=S1(=O)CCC(NS(=O)(=O)c2cccc3cccnc23)C1 (stereo not drawn)	-8	-1	34*	-1	12
CCC(C)c1ccccc1OCCOCCN1CCCC1 (stereo not drawn)	54*	1	-17	-2	-27
O=C(c1cccc(C(F)(F)F)c1)C1CCCN(C(=O)Cn2cncn2)C1 (stereo not drawn)	-4	-8	-5	0	-11
NC(=O)c1c(NC(=O)Cc2ccccc2)sc2c1CCN(Cc1ccccc1)C2	47*	3	-18	1	-11
